# Laboratory results reported in PubChem BioAssay (NCI).
# About 83,000 compounds went through this panel and 20% of them were active in at least one assay; those are over-represented in the sample as a whole.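 In brief: 96-well plates, 48 h treatment, single concentration, percent growth endpoint.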 Unmarked numbers belong to inactive results. Activity calls are given as the source filed them. The calls were made as follows: active = growth percent below 10; inactive = the rest.
# Experiments:
# Experiment in all cases: NCI-60 one-dose screen, 48 h (100 = growth as untreated, 0 = no growth, -100 = all killed)
# Conditions in all cases: 10 µM unless noted
# SR leukemia = test system: SR leukemia
# RPMI-8226 leukemia = test system: RPMI-8226 leukemia
# OVCAR-8 ovarian = test system: OVCAR-8 ovarian
# OVCAR-5 ovarian = test system: OVCAR-5 ovarian
# OVCAR-4 ovarian = test system: OVCAR-4 ovarian
# SK-OV-3 ovarian = test system: SK-OV-3 ovarian
# IGROV1 ovarian = test system: IGROV1 ovarian
# OVCAR-3 ovarian = test system: OVCAR-3 ovarian
# HS 578T breast = test system: HS 578T breast
# NCI/ADR-RES ovarian = test system: NCI/ADR-RES ovarian
SMILES,growth (SR leukemia),growth (RPMI-8226 leukemia),growth (OVCAR-8 ovarian),growth (OVCAR-5 ovarian),growth (OVCAR-4 ovarian),growth (SK-OV-3 ovarian),growth (IGROV1 ovarian),growth (OVCAR-3 ovarian),growth (HS 578T breast),growth (NCI/ADR-RES ovarian)
COC(=O)[C@]12CC[C@@H](C)[C@H](C)[C@@H]1C1=CC[C@@H]3[C@@]4(C)CC(=O)[C@H](OC(=O)c5ccco5)[C@@]5(C)COC(=C45)C[C@@]3(C)[C@]1(C)CC2,25.8%,24.4%,28.5%,69.2%,19.6%,36.1%,53%,43.5%,61.4%,33.3%
CN1CCN(CCOc2ccc(-c3cnc4c(-c5ccccc5F)cnn4c3)cc2)CC1,-12.6% (active),-9.99% (active),40.7%,80.4%,63.6%,94.2%,57.3%,20.3%,76.9%,48.8%
COc1cccc(-c2nn(-c3ccccc3)cc2-c2ccnc(NCCCNS(=O)(=O)c3ccccc3)c2)c1,2.99% (active),18.4%,16%,67.2%,39.6%,43%,31.3%,41.3%,37.5%,21.1%
CC(=O)Cc1nsc(NC(=O)c2ccoc2COc2ccccc2)n1,104%,88.6%,103%,94.1%,103%,111%,95.9%,111%,107%,99.1%
C=C1C(=O)O[C@H]2[C@H]1CC/C(Cn1cc(-c3ccc(OC)cc3)nn1)=C\CC[C@@]1(C)O[C@@H]21,-10.8% (active),-33.3% (active),-51% (active),17.2%,27.4%,120%,-51.1% (active),-83.9% (active),75.6%,24.7%
Cc1cc(N(CCCNc2ccnc3cc(Cl)ccc23)Cc2ccco2)nc(N2CCOCC2)n1,8.63% (active),35.1%,80.4%,79%,65.7%,78.6%,45.2%,72.4%,77.5%,67.4%
COc1ccc(-c2nc(SCC(=O)Nc3ccc(C(C)=O)cc3)[nH]c(=O)c2C#N)cc1,97.5%,114%,91%,97.3%,108%,79.5%,106%,108%,115%,108%
Cc1c(C)c2c(c(C)c1NC(=O)CCCCCCC(=O)O)CCC(C)(CCCC(C)CCCC(C)CCCC(C)C)O2 (stereo not given),6.23% (active),69%,69.1%,121%,58.5%,99.3%,89.8%,65.5%,101%,77.3%
COc1ccc(-c2cc(-c3cccs3)n(N=O)c(=O)c2C#N)cc1,114%,88.4%,97.4%,94.4%,100%,105%,100%,123%,101%,102%
CN1CCN(c2ccc3nc(-c4[nH]ncc4Nc4ncnc5[nH]ccc45)[nH]c3c2)CC1,-6.78% (active),101%,7.18% (active),6.49% (active),-10.9% (active),12.6%,0.386% (active),-0.64% (active),15.8%,80.4%
O=C1C(=O)N(CCCCn2cc(-c3ccccc3)nn2)c2ccccc21,108%,95.6%,103%,102%,106%,111%,101%,111%,99.1%,104%
Cc1ccc2c(c1)c1nc3cc(C)c(C)cc3nc1n2CCN(C)C,6.5% (active),1.96% (active),18.4%,20.5%,33.1%,30.9%,6.96% (active),29.7%,50.1%,12.8%
COc1cnc2c(c1)C(=O)c1c-2n(CCCNC(C)C)c(=O)c2cc([N+](=O)[O-])ccc12,-7.62% (active),-25.1% (active),-47.6% (active),-46.6% (active),-68.9% (active),-66.8% (active),-56.4% (active),-74.3% (active),-31% (active),-39.9% (active)
COc1cccc(-c2nn(-c3ccccc3)cc2-c2ccnc(NCCCO)c2)c1,5.71% (active),28.3%,46%,92%,55.1%,45%,58.8%,25.9%,35.7%,7.32% (active)
Nc1ccc(Cl)cn1,113%,101%,101%,101%,97.4%,93.6%,104%,106%,99.7%,98.7%
CC(=O)n1c(/C(C#N)=C/c2ccc(N(C)C)cc2)cc2ccccc21,26.8%,16.2%,40.3%,60.7%,76.8%,34.8%,40.3%,8.84% (active),11.9%,16.7%
CCc1ccccc1NC(=O)c1sc2nc3c(cc2c1N)CCCC3,9.86% (active),46.1%,52.3%,79.3%,66.8%,38.8%,64.8%,23.8%,29.9%,19.9%
COc1cc2c3c(c4c5ccccc5[nH]c4c2c(OC)c1OC)C(=O)N(O)C3=O,14.3%,31.6%,36.8%,112%,56.6%,48.8%,9.03% (active),49.5%,67.4%,43.8%
c1ccc(C2Cc3ccccc3C2=NC2CCCCC2)cc1 (stereo not given),91.1%,100%,107%,90.8%,102%,110%,112%,121%,113%,113%
COc1cc(OC)c2c(c1)c1nc3cc(C)c(C)cc3nc1n2CCN(C)C,49.4%,65.2%,79.3%,105%,87.8%,93.7%,87.2%,109%,91.9%,82%
CN(C)c1cccc2[nH]c(-c3[nH]ncc3Nc3ccnc(N)n3)nc12,7.64% (active),-15.6% (active),-22.7% (active),-1.19% (active),-11.7% (active),0.381% (active),-11% (active),-6.36% (active),-13.8% (active),-1.48% (active)
C[C@]12CC[C@@H]3c4ccc(O)cc4CC[C@H]3[C@@H]1C[C@H](O)[C@@H]2O,99.2%,98.6%,103%,85.5%,99.8%,120%,98%,90.3%,86.6%,102%
C[C@H]1[C@@H]2[C@H]3CC[C@@H]4[C@@]5(C)Cc6c([nH]c7ccccc67)C(C)(C)[C@@H]5CC[C@@]4(C)[C@]3(C)CC[C@]23CO[C@]1(C)[C@@H](C(=O)/C=C/c1ccccn1)C3,55.6%,62.5%,63.3%,108%,83.7%,112%,106%,96.2%,87.7%,100%
